These results are taken from PubChem BioAssay (NCI).

Structures are written as SMILES. About 79,000 compounds went through this panel and 15% of them were active in at least one assay; those are over-represented in the sample as a whole. A number with no mark means an inactive call. The source made the active and inactive calls. Cut-off read from the data, not from the text of the source: active = growth inhibition above about 70%; inactive = the rest.

Assay [1] in a line: NCI Yeast Anticancer Drug Screen. Data for the rad50 strain (AID 155).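 Note: 0% = growth of vehicle-only cultures of the same strain.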 To be noted: S. cerevisiae rad50 strain growth inhibition; at 50.0 µM; stronger effect = higher value. An outline of the steps:
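Cells are treated with compound, grown, and their growth is then scored against vehicle-only cultures of the same repair-deficient yeast strain.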

A short description of assay [2]: NCI Yeast Anticancer Drug Screen. Data for the mec2-1 strain (AID 157). To be noted: S. cerevisiae mec2-1 strain, at 50.0 µM, stronger effect = higher value. Put shortly: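 Readout is yeast growth inhibition, normalised to vehicle-treated controls, in the mec2-1 strain exposed to compound.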
Assay [3] in a line: NCI Yeast Anticancer Drug Screen. Data for the sgs1 mgt1 strain (AID 161).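 Note: 0% = growth of cultures given vehicle only.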 The conditions noted are these: S. cerevisiae sgs1 mgt1 strain, at 50.0 µM, stronger effect = higher value. Put shortly: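 Growth of a repair-deficient yeast mutant was monitored after compound treatment and expressed as inhibition relative to vehicle-treated cultures.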
Assay [4] in a line: NCI Yeast Anticancer Drug Screen. Data for the cln2 rad14 strain (AID 165).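 Note: 0% = growth equal to vehicle treated cultures.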 To be noted: S. cerevisiae cln2 rad14 strain, at 50.0 µM, stronger effect = higher value. Put shortly:
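Relative to vehicle controls, growth inhibition of compound-treated cln2 rad14 yeast was recorded.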

The nature of assay [5]: NCI Yeast Anticancer Drug Screen. Data for the bub3 strain (AID 167). The conditions noted are these: S. cerevisiae bub3 mutant strain, at 50.0 µM, stronger effect = higher value. An outline of the steps:
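Part of a panel of yeast mutants defective in DNA damage repair or cell cycle regulation. Each strain is grown with compound, and inhibition is calculated relative to solvent-treated cultures.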

Assay [6] in a line: NCI Yeast Anticancer Drug Screen. Data for the mlh1 rad18 strain (AID 175). To be noted: S. cerevisiae mlh1 rad18 strain growth inhibition; at 50.0 µM; stronger effect = higher value. Put shortly:
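Test agents were incubated with a yeast strain of defined genotype (DNA damage repair defect). Inhibition of growth was derived by comparison with vehicle-exposed cultures.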

Take `COC(=O)C(C(=O)C(=O)Nc1ccc(C(F)(F)F)cc1[N+](=O)[O-])c1csc(-n2nc(-c3ccccc3)cc2-c2ccccc2)n1` (stereo not given): the growth inhibition was 19.9% in assay [1]; 18.6% in assay [2]; 42.5% in assay [3]; -13.2% in assay [4]; 23.4% in assay [5]; 1.6% in assay [6].

On to `COc1cc(C=Nc2ccc(C(C)C)cc2)cc(OC)c1OC`, for which the growth inhibition was 9.25% in assay [1]; 13.3% in assay [2]; 19.1% in assay [3]; 8.35% in assay [4]; -4.65% in assay [5]; 12.7% in assay [6].

Regarding `CCC(=O)CCc1ccc2ccccc2c1`, the growth inhibition in assay [1] is 22.2%; in assay [2], 15.7%; in assay [3] it was 10.9%; in assay [4] it was -16.9%; in assay [5], 23.5%; in assay [6], 24.2%.

For the compound `ClC1=C(Cl)C2(Cl)C3C(CC4C3C3(Cl)C(Cl)=C(Cl)C4(Cl)C3(Cl)Cl)C1(Cl)C2(Cl)Cl` (stereo not given), the growth inhibition was -7.65% in assay [1]; -7.4% in assay [2]; -2.75% in assay [3]; -32.1% in assay [4]; 0.15% in assay [5]; -9.9% in assay [6].

Regarding `CN(C)C(N)=Nc1ncnc2ccccc12`, the growth inhibition in assay [1] is -14.6%; in assay [2], 15.2%; in assay [3] it was 0.45%; in assay [4] it was 15.7%; in assay [5], -5.85%; in assay [6] it was -1.8%.

Turning to `NC(CCCNc1nc(O)c(-c2ccccc2)c(=O)[nH]1)C(=O)O` (stereo not given), the growth inhibition in assay [1] is -12.9%; in assay [2], -24.4%; in assay [3], -10.7%; in assay [4], -44%; in assay [5] it was -10.3%; in assay [6], -3.55%.

On to `COc1ccc(C2=NN(C(C)=O)C(c3cc(OC)c(OC)cc3N)S2)cc1OC` (stereo not given) (tested in a mixture with another compound), for which the growth inhibition in assay [1] was 16.2%; in assay [2] it was 17.1%; in assay [3], 32.1%; in assay [4], 19.6%; in assay [5] it was 12.9%; in assay [6] it was 30.1%.

For the compound `C/C(C=C(C#N)C#N)=C\c1ccc(F)cc1`, the growth inhibition in assay [1] was 14.9%; in assay [2], 28.1%; in assay [3] it was -2.1%; in assay [4], 30.9%; in assay [5], -7.3%; in assay [6], 21.4%.

On to `CC(=O)OCC1OC(n2cnc([N+](=O)[O-])c2C#N)C(OC(C)=O)C1OC(C)=O` (stereo not given), for which the growth inhibition was 28.6% in assay [1]; 14.7% in assay [2]; 22.3% in assay [3]; 30.1% in assay [4]; 3.45% in assay [5]; 34.3% in assay [6].

Regarding `NC(N)=NC(N)=Nc1ccc(-c2ccc(N=C(N)N=C(N)N)cc2)cc1`, the growth inhibition is 0.85% in assay [1]; -0.3% in assay [2]; -0.7% in assay [3]; 6.15% in assay [4]; 7.9% in assay [5]; 13.6% in assay [6].

Regarding `CC(C)Nc1nc(N)nc2nc(-c3ccc(Cl)cc3)c(-c3ccc(Cl)cc3)nc12`, the growth inhibition in assay [1] is -8.7%; in assay [2], -2.5%; in assay [3], -6.85%; in assay [4], -17.4%; in assay [5], 8%; in assay [6] it was 8%.

In the case of `Nc1ccn(CCC(COCc2ccccc2)COCc2ccccc2)c(=O)n1`, the growth inhibition in assay [1] is 35.8%; in assay [2], -13.4%; in assay [3] it was 0.75%; in assay [4] it was -5.6%; in assay [5], -5.45%; in assay [6] it was 5.75%.

For the compound `O=C1CN(/N=C/c2ccc(-c3ccc(Cl)c(Cl)c3)o2)C(=O)N1`, the growth inhibition is 28.9% in assay [1]; 14.4% in assay [2]; 29.1% in assay [3]; 3.2% in assay [4]; 10% in assay [5]; 5.5% in assay [6].

Take `Cc1nc(N)[nH]c(=O)c1Cc1ccc(Cl)cc1Cl`: the growth inhibition in assay [1] was -1.65%; in assay [2] it was -1.15%; in assay [3], -5.7%; in assay [4] it was -44.4%; in assay [5] it was -12.6%; in assay [6], 8.55%.

Regarding `O=C(COc1c(Cl)cc(Cl)c2ccccc12)NC1c2ccccc2Oc2ccccc21`, the growth inhibition in assay [1] was 22.6%; in assay [2], 0.4%; in assay [3] it was 34.1%; in assay [4], 7.45%; in assay [5] it was 10.2%; in assay [6], 14.4%.

In the case of `O=c1oc2ccccc2c(O)c1C=NC(=S)c1ccncc1`, the growth inhibition was -30.6% in assay [1]; -38.4% in assay [2]; -27.9% in assay [3]; 24.9% in assay [4]; -11.3% in assay [5]; -25.5% in assay [6].

Turning to `CC(=O)Nc1c(OC(C)=O)ccc2cc(Br)ccc12`, the growth inhibition in assay [1] is -0.15%; in assay [2], 20.9%; in assay [3] it was 12.4%; in assay [4], -15.2%; in assay [5] it was -0.25%; in assay [6] it was 8.85%.

Consider `CC1=CC(=O)CCC1c1ccccc1` (stereo not given), for which the growth inhibition in assay [1] is -52.6%; in assay [2], -4.75%; in assay [3], -19.8%; in assay [4], 0.8%; in assay [5] it was -10.4%; in assay [6], -5.95%.

Turning to `O=C(O)C1CCCCC1C(=O)NCc1ccco1` (stereo not given), the growth inhibition is 5.25% in assay [1]; 4.55% in assay [2]; 4.05% in assay [3]; 3.7% in assay [4]; 25.4% in assay [5]; 0.05% in assay [6].

For `N#C/C(=C/N1C(=O)/C(=C/c2ccc([N+](=O)[O-])cc2)SC1=S)C(N)=O`, the growth inhibition is 45% in assay [1]; 56.5% in assay [2]; 63.4% in assay [3]; 54.3% in assay [4]; 45% in assay [5]; 42% in assay [6].

In the case of `S=C(S)N1CCN(c2cccc(Cl)c2)CC1`, the growth inhibition was 40.2% in assay [1]; 16.1% in assay [2]; 58.5% in assay [3]; 44.7% in assay [4]; 47.1% in assay [5]; 70.5% (active) in assay [6].

`O=C(O)C(Cc1c[nH]c2ccccc12)Nc1ccc([N+](=O)[O-])cc1[N+](=O)[O-]` (stereo not given): the growth inhibition in assay [1] was -27.7%; in assay [2] it was -3.95%; in assay [3], 13.8%; in assay [4] it was -10.7%; in assay [5], 3.6%; in assay [6], 7.55%.

Consider `CC(=O)OC(C(=O)Nc1ccc(Br)cc1)c1ccccc1` (stereo not given), for which the growth inhibition in assay [1] was 4.7%; in assay [2] it was -3.95%; in assay [3], -4.75%; in assay [4] it was -35.5%; in assay [5], 11.6%; in assay [6], -6.65%.

For the compound `Cc1cc(N/N=C/c2ccc(Cl)cc2)c2cc3c(cc2n1)OCO3`, the growth inhibition in assay [1] was 24.2%; in assay [2] it was -4.5%; in assay [3], -7%; in assay [4], 1.6%; in assay [5] it was 27.5%; in assay [6] it was 14.7%.

Turning to `Cc1c(C)c(CN)c(C)c(C)c1CN`, the growth inhibition in assay [1] was -30.5%; in assay [2], -47%; in assay [3], -16.6%; in assay [4] it was -24.2%; in assay [5], -43.4%; in assay [6], -31.7%.

Consider `CCOC(=O)CCN1C(=O)C(=O)N(c2ccc(OC)cc2)C1=S`, for which the growth inhibition is -7% in assay [1]; -6.6% in assay [2]; 3.75% in assay [3]; -57.1% in assay [4]; 5% in assay [5]; -5.6% in assay [6].

As to `COC(=O)CC(c1ccc2c(c1)OCO2)N1CCCCC1` (stereo not given), the growth inhibition in assay [1] was 7.35%; in assay [2], -12.9%; in assay [3] it was -11.7%; in assay [4], -22.9%; in assay [5], -1%; in assay [6] it was 11.2%.

Turning to `OC1(c2ccc(-c3ccccc3)cc2)c2ccccc2-c2ccccc2C1(O)c1ccc(-c2ccccc2)cc1` (stereo not given), the growth inhibition in assay [1] is 6.45%; in assay [2], -5.95%; in assay [3], -2.2%; in assay [4], 2%; in assay [5], 6.3%; in assay [6], 7.05%.

On to `Cc1ccc(S(=O)NOCc2ccccc2)cc1` (stereo not given), for which the growth inhibition was 3.25% in assay [1]; 16.4% in assay [2]; 5.3% in assay [3]; 11.4% in assay [4]; 11.1% in assay [5]; 51% in assay [6].

With `O=c1oc2ccc([N+](=O)[O-])cc2cc1-c1csc(-c2ccccc2)n1`, the growth inhibition in assay [1] is 3%; in assay [2], -9.35%; in assay [3], -7.05%; in assay [4], 7.45%; in assay [5], -26.3%; in assay [6], -48.8%.

Regarding `Cc1ccc(C(=O)Cc2ccccc2)cc1`, the growth inhibition in assay [1] is 8.05%; in assay [2] it was 6.15%; in assay [3], 4.85%; in assay [4], 1.25%; in assay [5], -1.85%; in assay [6], 1.05%.

With `O=C(O)CNC(=O)Cc1ccccc1`, the growth inhibition in assay [1] was -29.8%; in assay [2], -12.6%; in assay [3] it was -1.1%; in assay [4] it was 10.2%; in assay [5], -38.6%; in assay [6], -7.3%.

For `CCCNC1=C(C(=O)OCC)C(=O)CO1`, the growth inhibition in assay [1] is -12.4%; in assay [2], -20.7%; in assay [3], 3.55%; in assay [4], 15.6%; in assay [5], -2.4%; in assay [6], 0.1%.

Regarding `Cc1cc(C)c(NC(=O)Nc2cccc(F)c2)c(C)c1`, the growth inhibition in assay [1] is 20.8%; in assay [2], 11%; in assay [3], 13.2%; in assay [4], 19.2%; in assay [5], 23.4%; in assay [6], 13.3%.

Turning to `CCCCCCCCCCCCCC(=O)Cl`, the growth inhibition is -52.4% in assay [1]; -4% in assay [2]; -47.2% in assay [3]; -39.9% in assay [4]; -65.5% in assay [5]; -104% in assay [6].
